Assay results reported in PubChem BioAssay (NCI).
This is part of a sample that, as a whole, favours compounds with a hit. Of some 83,000 tested, about 20% had one in any assay.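 Single-concentration screen, 48 h exposure, 96-well plates. Endpoint: percent growth. Below 10 = active.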 Active and inactive are the calls of the source.

Experiments:
Assay in all cases: NCI-60 one-dose screen, 48 h (100 = growth as untreated, 0 = no growth, -100 = all killed)
Details in all cases: 10 µM unless noted
[1] = test system: NCI-H23 lung
[2] = test system: NCI-H226 lung
[3] = test system: NCI-H322M lung
[4] = test system: HOP-62 NSCLC
[5] = test system: NCI-H460 lung
[6] = test system: HOP-92 NSCLC
[7] = test system: NCI-H522 lung
[8] = test system: A549/ATCC NSCLC
[9] = test system: 786-0 renal
[10] = test system: DU-145 prostate
[11] = test system: K-562 leukemia
[12] = test system: MALME-3M melanoma
[13] = test system: MDA-MB-231 breast
[14] = test system: RXF 393 renal
[15] = test system: SF-268 CNS
[16] = test system: SF-295 CNS
[17] = test system: SF-539 CNS
[18] = test system: UACC-257 melanoma
[19] = test system: M14 melanoma

Measured: growth

CCNCCNc1cc(-c2ccc(F)cc2)c(C#N)c2nc3ccccc3n12
inactive: [1] 77.8% | [2] 93.1% | [3] 66.3% | [4] 75.6% | [6] 52.1% | [7] 64.3% | [8] 46% | [9] 57.9% | [10] 46.4% | [13] 17.9% | [14] 29.7% | [15] 53.8% | [16] 38.5%
active: [5] 3.07% | [11] -19.1% | [12] -60.1% | [17] -88.4% | [18] -76.8% | [19] -64.1%

C=C(CNCCc1ccc(O)cc1)[C@@H]1CC[C@]2(COC3CCCCO3)CC[C@]3(C)[C@H](CC[C@@H]4[C@@]5(C)CCC(NCCO)C(C)(C)[C@@H]5CC[C@]43C)[C@@H]12 (some centres undefined)
active: [1] -81% | [2] -54.2% | [3] -96.5% | [4] -89.2% | [5] -79.9% | [6] -80.8% | [7] -77.3% | [8] -88.6% | [9] -90.2% | [10] -91.9% | [11] -66.1% | [12] -86.4% | [13] -94.3% | [14] -88.9% | [15] -87.9% | [16] -82.4% | [17] -91.9% | [18] -85.6% | [19] -86.8%

O=C1Nc2ccccc2/C1=N/N=C/c1ccsc1
inactive: [1] 95.2% | [2] 106% | [3] 100% | [4] 110% | [5] 105% | [6] 109% | [7] 93.8% | [8] 107% | [9] 108% | [10] 111% | [11] 89.9% | [12] 103% | [13] 92.5% | [14] 111% | [15] 101% | [16] 108% | [17] 103% | [18] 104% | [19] 105%

CCN(CC)N=Nc1nn(C(=O)Nc2ccc(Cc3ccccc3)cc2)c2ccc(Cl)cc12
inactive: [1] 90.4% | [2] 84% | [3] 82.5% | [4] 86.9% | [5] 25.7% | [6] 102% | [7] 67.3% | [8] 67.7% | [9] 59.5% | [10] 70.5% | [11] 22.3% | [12] 139% | [13] 102% | [14] 116% | [15] 76% | [17] 77.7% | [18] 55.5% | [19] 22%
active: [16] 8.57%

COc1cc(/C=C2\C=C(c3ccccc3)N(CCc3ccccc3)C2=O)cc(OC)c1OC
active: [13] 5.9% | [17] -17.2%
inactive: [1] 74.1% | [2] 67.6% | [3] 70.1% | [4] 61.6% | [5] 76.1% | [6] 41.3% | [7] 65.7% | [8] 70.4% | [9] 11.7% | [10] 73.8% | [11] 94.2% | [12] 50.1% | [14] 72.3% | [15] 44.7% | [16] 53.3% | [18] 88.2% | [19] 73.6%

Cc1cc(-c2noc(C(F)(F)F)n2)ccc1N1CCN(c2cc(C(=O)N(C)C)no2)CC1
inactive: [1] 55.6% | [2] 55.8% | [3] 101% | [4] 68.1% | [5] 75.7% | [6] 63.5% | [7] 57% | [8] 67.3% | [9] 80.4% | [10] 85.2% | [11] 33.1% | [12] 78.5% | [13] 69.6% | [14] 105% | [15] 82.2% | [16] 49.8% | [17] 86.1% | [18] 54% | [19] 81.5%

c1ccc(-c2oc3ccccc3c2-c2ccccc2)cc1
inactive: [1] 90.2% | [2] 88.3% | [3] 95.8% | [4] 105% | [5] 99.8% | [6] 89.5% | [7] 83% | [8] 97.2% | [9] 98.8% | [10] 115% | [11] 67.7% | [12] 110% | [13] 100% | [14] 99.1% | [15] 109% | [16] 104% | [17] 98.5% | [18] 111% | [19] 102%

COc1ccc(/C=N/NC(=O)Cn2c(-c3ccc(S(C)(=O)=O)cc3)nc3cc(Cl)ccc32)cc1
inactive: [1] 29.9% | [2] 57.1% | [3] 51.4% | [4] 30.5% | [6] 49.3% | [8] 17.4% | [9] 39.2% | [10] 14.2% | [12] 65.8% | [13] 12.9% | [14] 14.9% | [15] 45.2% | [16] 13.4% | [18] 64.4% | [19] 13.5%
active: [5] 7.74% | [7] 2.78% | [11] 6.93% | [17] -14.1%

N#Cc1c(Oc2ccc([N+](=O)[O-])cc2)nc2sc3cc(Cl)ccc3n2c1=N
inactive: [1] 73.7% | [2] 56.8% | [3] 98.2% | [4] 107% | [5] 96.5% | [6] 83.7% | [7] 93.7% | [8] 72.9% | [9] 64.3% | [10] 105% | [11] 118% | [13] 97.3% | [14] 32.6% | [15] 64.9% | [16] 76.4% | [17] 106% | [18] 57.6% | [19] 78%
active: [12] -10.6%

COc1cc2c(cc1OC)-c1ccc3cc4c(cc3c1N(CCCN(C)C)C2)OCO4
inactive: [1] 48.7% | [2] 57.6% | [3] 51.3% | [4] 38% | [5] 14.6% | [7] 19.5% | [8] 20.2% | [9] 35% | [10] 38.9% | [11] 20.6% | [12] 58.2% | [13] 36.3% | [14] 35.1% | [15] 34% | [16] 42.7% | [17] 40.2% | [18] 34.6% | [19] 33.2%
active: [6] 9.04%

CN1C(=O)CCC(N2C(=O)c3cccc(NCCOCCOCCNC(=O)c4cc5c(o4)C(=O)c4ccccc4C5=O)c3C2=O)C1=O (centres undefined)
active: [1] -52.7% | [2] -72.1% | [3] -93% | [4] -59.1% | [5] -73.1% | [7] -35% | [8] -45% | [9] 8.13% | [10] -95.3% | [12] -97.4% | [13] -3.68% | [14] -34.6% | [15] -0.714% | [16] -88.1% | [17] -80.4% | [18] -85.1% | [19] -67.2%
inactive: [6] 65% | [11] 10.5%

Cl.Fc1c[c-]c(-c2ccccn2)c(F)c1.[Pt].c1ccc(P(c2ccccc2)C([PH+](c2ccccc2)c2ccccc2)[PH+](c2ccccc2)c2ccccc2)cc1
active: [1] 5.53% | [5] 7.55% | [6] -12.9% | [12] -12.9% | [13] -16% | [16] 5.14% | [17] 9.54% | [18] 6.42%
inactive: [2] 12.5% | [3] 20.8% | [4] 25.9% | [7] 12% | [8] 15.4% | [9] 22.5% | [10] 26.1% | [11] 13.6% | [14] 13.3% | [15] 26.4% | [19] 18.7%

CC(C)N(CCOC(=O)Nc1ccccc1Cl)C(C)C
inactive: [1] 105% | [2] 86.3% | [3] 102% | [4] 93.3% | [5] 103% | [6] 84.4% | [7] 78.6% | [8] 98.4% | [9] 98.8% | [10] 105% | [11] 104% | [12] 104% | [13] 106% | [14] 108% | [15] 101% | [16] 104% | [17] 104% | [18] 99.1% | [19] 99.5%

CN(C)c1ccc(/C=N/NC(=O)COc2cc(=O)n(C)c3ccccc23)cc1
inactive: [1] 93.5% | [2] 105% | [3] 105% | [4] 95.7% | [5] 110% | [6] 93.5% | [7] 96.7% | [8] 110% | [9] 105% | [10] 110% | [11] 103% | [12] 98.4% | [13] 97.1% | [14] 93.4% | [15] 105% | [16] 102% | [17] 100% | [18] 112% | [19] 101%

C=CCN1C(=O)[C@]2(SC1=S)[C@H](c1cccc(Cl)c1)CN(C)[C@]21C(=O)NC2C=CC(Cl)=C[C@H]21 (some centres undefined)
active: [6] -6.48%
inactive: [1] 45.7% | [2] 43.4% | [3] 87.2% | [4] 63.9% | [5] 55.3% | [7] 41.3% | [8] 41.9% | [9] 24.8% | [10] 48.8% | [11] 22.9% | [12] 35.7% | [13] 26.8% | [14] 35.4% | [15] 52.9% | [16] 32.1% | [17] 81.1% | [18] 26.5% | [19] 29.9%

N=C(N)c1ccc(-c2ccc(-c3ccc(Cl)c(Cl)c3)o2)nc1
active: [4] 5.09% | [5] -78.1% | [8] -35.2% | [9] -74.9% | [10] -18.5% | [11] -1.03% | [13] -47% | [16] -70.1% | [19] -51.8%
inactive: [1] 65.5% | [2] 109% | [3] 42.4% | [6] 84.6% | [7] 78.2% | [12] 105% | [14] 86% | [15] 98.5% | [17] 38.8% | [18] 107%
